Reference: the supplement of paper PMC8728848
This is one part of a sample in which the strongest signals are shown more often than they occur.

Key:
Experiment in all cases: glycan array binding signal (z-score within array); higher = stronger binding
Conditions in all cases: glycan notation: IUPAC condensed, linker removed
Fuc(a1-2)Gal = molecular target: Fuc(a1-2)Gal
Outline: (§1)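 The binding signal is a Z-score computed within each array and averaged over linkers. Arrays of the same protein sequence at different concentrations or buffers were also averaged together. Data originate from 3228 arrays in the Consortium for Functional Glycomics database, kept only where the protein sequence was available.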

[1] = molecular target: Fuc(a1-2)Gal(b1-3)GlcNAc(b1-2)Man(a1-3)[Fuc(a1-2)Gal(b1-3)GlcNAc(b1-2)Man(a1-6)]Man(b1-4)GlcNAc(b1-4)GlcNAc
Outline: as §1

[2] = molecular target: Fuc(a1-2)Gal(b1-3)GlcNAc(b1-3)[Neu5Ac(a2-6)Gal(b1-4)GlcNAc(b1-6)]Gal(b1-4)Glc
Outline: as §1

Fuc(a1-2)Gal(b1-4)Glc = molecular target: Fuc(a1-2)Gal(b1-4)Glc
Outline: as §1

[3] = molecular target: Fuc(a1-2)Gal(b1-4)GlcNAc(b1-2)Man
Outline: as §1

[4] = molecular target: Fuc(a1-2)[Gal(a1-3)]Gal(b1-4)GlcNAc
Outline: as §1

[5] = molecular target: Fuc(a1-2)[Gal(a1-3)]Gal(b1-4)GlcNAc(b1-2)Man(a1-3)[Fuc(a1-2)[Gal(a1-3)]Gal(b1-4)GlcNAc(b1-2)Man(a1-6)]Man(b1-4)GlcNAc(b1-4)GlcNAc
Outline: as §1

[6] = molecular target: Fuc(a1-2)[Gal(a1-3)]Gal(b1-4)[Fuc(a1-3)]GlcNAc
Outline: as §1

[7] = molecular target: Fuc(a1-2)[GalNAc(a1-3)]Gal(b1-3)GlcNAc(b1-6)GalNAc
Outline: as §1

[8] = molecular target: Fuc(a1-3)[Gal(b1-4)]GlcNAc(b1-6)GalNAc
Outline: as §1

[9] = molecular target: Gal(a1-3)Gal(b1-3)[Fuc(a1-4)]GlcNAc(b1-2)Man(a1-3)[Gal(a1-3)Gal(b1-3)[Fuc(a1-4)]GlcNAc(b1-2)Man(a1-6)]Man(b1-4)GlcNAc(b1-4)GlcNAc
Outline: as §1

[10] = molecular target: Gal(a1-3)Gal(b1-4)GlcNAc(b1-2)Man
Outline: as §1

Gal(a1-3)GalNAc = molecular target: Gal(a1-3)GalNAc
Outline: as §1

Gal(b1-2)Gal = molecular target: Gal(b1-2)Gal
Outline: as §1

[11] = molecular target: Gal(b1-3)GlcNAc(b1-6)Gal(b1-4)GlcNAc
Outline: as §1

[12] = molecular target: Gal(b1-4)GlcNAc(b1-2)Man(a1-3)[Man(a1-6)]Man(b1-4)GlcNAc(b1-4)GlcNAc
Outline: as §1

[13] = molecular target: Gal(b1-4)GlcNAc(b1-3)Gal(b1-3)GalNAc
Outline: as §1

[14] = molecular target: Gal(b1-4)GlcNAc(b1-3)Gal(b1-4)GlcNAc(b1-2)[Gal(b1-4)GlcNAc(b1-3)Gal(b1-4)GlcNAc(b1-6)]Man(a1-6)[Gal(b1-4)GlcNAc(b1-3)Gal(b1-4)GlcNAc(b1-2)Man(a1-3)]Man(b1-4)GlcNAc(b1-4)[Fuc(a1-6)]GlcNAc
Outline: as §1

[15] = molecular target: Gal(b1-4)GlcNAc(b1-3)Gal(b1-4)GlcNAc(b1-3)Gal(b1-4)GlcNAc(b1-3)Gal(b1-4)GlcNAc(b1-2)Man(a1-3)[Gal(b1-4)GlcNAc(b1-3)Gal(b1-4)GlcNAc(b1-3)Gal(b1-4)GlcNAc(b1-3)Gal(b1-4)GlcNAc(b1-2)Man(a1-6)]Man(b1-4)GlcNAc(b1-4)[Fuc(a1-6)]GlcNAc
Outline: as §1

[16] = molecular target: Gal(b1-4)GlcNAc(b1-3)Gal(b1-4)GlcNAc(b1-3)Gal(b1-4)GlcNAc(b1-3)Gal(b1-4)GlcNAc(b1-3)Gal(b1-4)GlcNAc(b1-2)Man(a1-3)[Gal(b1-4)GlcNAc(b1-3)Gal(b1-4)GlcNAc(b1-3)Gal(b1-4)GlcNAc(b1-3)Gal(b1-4)GlcNAc(b1-3)Gal(b1-4)GlcNAc(b1-2)Man(a1-6)]Man(b1-4)GlcNAc(b1-4)[Fuc(a1-6)]GlcNAc
Outline: as §1

[17] = molecular target: Gal(b1-4)GlcNAc(b1-3)[GlcNAc(b1-6)]Gal(b1-4)GlcNAc
Outline: as §1

Gal6S(b1-4)Glc6S = molecular target: Gal6S(b1-4)Glc6S
Outline: as §1

[18] = molecular target: GalNAc(b1-4)GlcNAc(b1-3)GalNAc(b1-4)GlcNAc
Outline: as §1

[19] = molecular target: GlcNAc(a1-3)Gal(b1-4)GlcNAc
Outline: as §1

[20] = molecular target: GlcNAc(a1-6)Gal(b1-4)GlcNAc
Outline: as §1

[21] = molecular target: GlcNAc(b1-2)[GlcNAc(b1-6)]Man(a1-6)[GlcNAc(b1-2)Man(a1-3)]Man(b1-4)GlcNAc(b1-4)GlcNAc
Outline: as §1

[22] = molecular target: GlcNAc(b1-3)Gal(b1-4)GlcNAc(b1-2)Man(a1-3)[GlcNAc(b1-3)Gal(b1-4)GlcNAc(b1-2)Man(a1-6)]Man(b1-4)GlcNAc(b1-4)[Fuc(a1-6)]GlcNAc
Outline: as §1

GlcNAc(b1-3)GalNAc = molecular target: GlcNAc(b1-3)GalNAc
Outline: as §1

[23] = molecular target: Kdn(a2-3)Gal(b1-4)[Fuc(a1-3)]GlcNAc
Outline: as §1

[24] = molecular target: Neu5Ac(a2-3)Gal(b1-3)GlcNAc
Outline: as §1

[25] = molecular target: Neu5Ac(a2-3)Gal(b1-3)GlcNAc(b1-2)Man
Outline: as §1

[26] = molecular target: Neu5Ac(a2-3)Gal(b1-4)GlcNAc(b1-2)[Neu5Ac(a2-3)Gal(b1-4)GlcNAc(b1-6)]Man(a1-6)[Neu5Ac(a2-3)Gal(b1-4)GlcNAc(b1-2)Man(a1-3)][GlcNAc(b1-4)]Man(b1-4)GlcNAc(b1-4)GlcNAc
Outline: as §1

[27] = molecular target: Neu5Ac(a2-3)Gal(b1-4)GlcNAc(b1-3)Gal(b1-4)GlcNAc(b1-3)Gal(b1-4)GlcNAc(b1-2)Man(a1-3)[Neu5Ac(a2-3)Gal(b1-4)GlcNAc(b1-3)Gal(b1-4)GlcNAc(b1-3)Gal(b1-4)GlcNAc(b1-2)Man(a1-6)]GalNAc
Outline: as §1

[28] = molecular target: Neu5Ac(a2-3)Gal(b1-4)[Fuc(a1-3)]GlcNAc6S
Outline: as §1

[29] = molecular target: Neu5Ac(a2-6)Gal(b1-4)GlcNAc(b1-2)Man(a1-3)[Neu5Ac(a2-3)Gal(b1-4)GlcNAc(b1-2)Man(a1-6)]Man(b1-4)GlcNAc(b1-4)GlcNAc
Outline: as §1

Neu5Ac(a2-8)Neu5Ac = molecular target: Neu5Ac(a2-8)Neu5Ac
Outline: as §1

[30] = molecular target: Neu5Ac(a2-8)Neu5Ac(a2-3)Gal(b1-4)Glc
Outline: as §1

Neu5Ac(b2-6)GalNAc = molecular target: Neu5Ac(b2-6)GalNAc
Outline: as §1

Neu5Gc(a2-6)GalNAc = molecular target: Neu5Gc(a2-6)GalNAc
Outline: as §1

B1: Loc1 (Escherichia coli) (protein)
chain: APCALTNVGEQRGTYILKPLSMKGNLTAEKIENTGNIIECTDLQETTNAIKVHFLTQNALKFKVGSRHYIINFPFEYDGKKIELPGKSSYNLEEMLSAINFTIPYSIASVSDSSNTADIFPGTPFPLLFEIEVSSCTGNNTNCNSVRFNYNLNTILQVNLMTHHHHHH
Fuc(a1-2)Gal
  glycan array binding signal (z-score): 0.363
[1]
  glycan array binding signal (z-score): -1.09
[2]
  glycan array binding signal (z-score): -0.102
Fuc(a1-2)Gal(b1-4)Glc
  glycan array binding signal (z-score): -0.622
[3]
  glycan array binding signal (z-score): -0.607
[4]
  glycan array binding signal (z-score): 2
[5]
  glycan array binding signal (z-score): 1.97
[6]
  glycan array binding signal (z-score): -0.548
[7]
  glycan array binding signal (z-score): -0.51
[8]
  glycan array binding signal (z-score): 3.45
[9]
  glycan array binding signal (z-score): -0.81
[10]
  glycan array binding signal (z-score): 0.198
Gal(a1-3)GalNAc
  glycan array binding signal (z-score): 7.25
Gal(b1-2)Gal
  glycan array binding signal (z-score): 1.18
[11]
  glycan array binding signal (z-score): 0.216
[12]
  glycan array binding signal (z-score): -0.747
[13]
  glycan array binding signal (z-score): 0.355
[14]
  glycan array binding signal (z-score): 2.29
[15]
  glycan array binding signal (z-score): 2.43
[16]
  glycan array binding signal (z-score): 1.98
[17]
  glycan array binding signal (z-score): -0.48
Gal6S(b1-4)Glc6S
  glycan array binding signal (z-score): 0.298
[18]
  glycan array binding signal (z-score): 0.68
[19]
  glycan array binding signal (z-score): -0.527
[20]
  glycan array binding signal (z-score): 2.41
[21]
  glycan array binding signal (z-score): 3.01
[22]
  glycan array binding signal (z-score): 0.259
GlcNAc(b1-3)GalNAc
  glycan array binding signal (z-score): -0.454
[23]
  glycan array binding signal (z-score): -0.405
[24]
  glycan array binding signal (z-score): -0.838
[25]
  glycan array binding signal (z-score): -0.478
[26]
  glycan array binding signal (z-score): -0.322
[27]
  glycan array binding signal (z-score): 2.75
[28]
  glycan array binding signal (z-score): 0.57
[29]
  glycan array binding signal (z-score): 0.21
Neu5Ac(a2-8)Neu5Ac
  glycan array binding signal (z-score): 0.04
[30]
  glycan array binding signal (z-score): 8.5
Neu5Ac(b2-6)GalNAc
  glycan array binding signal (z-score): -0.643
Neu5Gc(a2-6)GalNAc
  glycan array binding signal (z-score): 0.381
